# Measured values from the supplement of paper PMC12636033.
# ± gives the standard deviation of the averaged measurements. In all, about 33,000 sequences were measured (“E-score (rank enrichment, -0.5 to 0.5)”: median about -0.0028, highest 2% from about 0.23 on). Only a selection was taken, and the highest values are over-represented in it overall.
# System: 2Sb-muMax20 (muMax20 with two 1,3-bis(methyl)benzene Cys staples, A13C/A17C and Q88C/A92C, C-terminal Lys)
# Experiment: PBM 8-mer E-score (E-score (rank enrichment, -0.5 to 0.5)); higher = stronger preferential binding
# Method: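 Protein binding microarray (universal PBM chip covering all 10-mers in fixed probe flanks) with chemically synthesized human Max(13-93) bHLH-LZ analogs (not full-length Max) bearing noncanonical residues (hArg, Tha, Aib, Nle at 65) and aromatic Cys staples. Read-out per 8-mer (and its reverse complement): E-score (rank-based enrichment, -0.5 to 0.5) and Z-score of median probe intensity.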
row,Sequence,PBM 8-mer E-score
1,AATAAATG,0.226 ± 0.0099
2,CAACCCCC,-0.167 ± 0.046
3,ACTACACA,0.266 ± 0.055
4,AATTATTC,0.0609 ± 0.0053
5,CCCACGCG,0.221 ± 0.031
6,AATACGGA,0.0895 ± 0.071
7,CTAACCGC,-0.0848 ± 0.018
8,AATGTACG,0.115 ± 0.053
9,ACGCATAT,0.246 ± 0.0099
10,AATTAATG,0.239 ± 0.033
11,CGCCCCGC,0.072 ± 0.059
12,AGGGCGGG,0.272 ± 0.091
13,CAAACTAA,0.0893 ± 0.026
14,ACTGGCGA,-0.0221 ± 0.033
15,ATACAGTA,0.223 ± 0.018
16,ATCATGAT,0.267 ± 0.045
17,AGCCTATG,-0.168 ± 0.032
18,CAATAAAA,0.284 ± 0.016
19,CCACTTAA,0.0781 ± 0.04
20,ATAATCAT,0.241 ± 0.044
21,CTGACGCC,-0.0915 ± 0.025
22,CAACACCG,-0.202 ± 0.036

row,Sequence,PBM 8-mer E-score
1,ATGGGGAA,0.296 ± 0.074
2,AAGGCTAC,-0.168 ± 0.021
3,AAACGACG,0.0001 ± 0.01
4,CCACCCCA,0.275 ± 0.1
5,ATTCGTCC,0.232 ± 0.032
6,GTATGAGA,0.0453 ± 0.12
7,CGACGCCC,9e-05 ± 0.053
8,GTGAGACA,0.0265 ± 0.039
9,AATTTCGT,0.0796 ± 0.033
10,TCCCCTAA,0.196 ± 0.03
11,AAATTATC,0.107 ± 0.0057
12,CATTAATG,0.18 ± 0.016
13,GCCCAGGA,-0.14 ± 0.058
14,ATCGCCAA,-0.0483 ± 0.083
15,CCCGTGTC,-0.222 ± 0.044
16,ACGTGAAA,0.238 ± 0.035
17,AGGTAGCA,0.107 ± 0.065
18,AGGTGCAG,-0.176 ± 0.029
19,CGAATGTC,-0.0317 ± 0.0078
20,AAATACAA,0.0975 ± 0.074
21,CCTGCATC,-0.118 ± 0.02
22,ACATGTTC,0.144 ± 0.088

row,Sequence,PBM 8-mer E-score
1,GACTTCAA,0.15 ± 0.0026
2,CGGTATTA,-0.1001 ± 0.00022
3,ACCCCACT,0.293 ± 0.044
4,CATCCCAG,-0.121 ± 0.0081
5,GATCAATC,-0.0898 ± 0.043
6,AAACACGA,0.14 ± 0.053
7,ACCGCCAC,-0.106 ± 0.0018
8,ACCCATTA,0.161 ± 0.015
9,ATAACGTA,0.16 ± 0.052
10,CCTTTCAC,0.0485 ± 0.022
11,GCGCCCCA,0.0563 ± 0.082
12,AGCGCTCG,-0.0768 ± 0.062
13,ACACGAGA,-0.125 ± 0.065
14,AACGAGGA,0.239 ± 0.015
15,ATAAATAA,0.111 ± 0.012
16,ACCCCAGG,-0.107 ± 0.067
17,AAACTTGA,0.163 ± 0.048
18,AATAATGC,0.213 ± 0.083
19,CCTCCGTC,0.0056 ± 0.021
20,CATTATGG,0.0682 ± 0.009
21,ATATGCCG,-0.076 ± 0.083
22,AATCTAGA,-0.047 ± 0.028

row,Sequence,PBM 8-mer E-score
1,ATAAGAAT,0.104 ± 0.022
2,CTAAGGTC,0.0156 ± 0.022
3,AAATACAC,0.145 ± 0.033
4,GGGCTTAA,0.0764 ± 0.033
5,AAGTATGA,0.139 ± 0.069
6,CGAATGCG,-0.0308 ± 0.079
7,ACAGGTCT,-0.101 ± 0.015
8,GGGGATTA,0.278 ± 0.013
9,GTCCCCTA,0.093 ± 0.011
10,AAATATAT,0.313 ± 0.02
11,ATGTCCCC,0.0908 ± 0.0075
12,GCCCATAA,0.0149 ± 0.062
13,AGTGGGGG,0.085 ± 0.077
14,ACATGGGG,0.267 ± 0.045
15,CATTACCC,-0.0464 ± 0.014
16,AACCCGCC,0.123 ± 0.0032
17,CCCCGCCC,0.355 ± 0.037
18,ATGGGAAA,0.00532 ± 0.065
19,GGATGCCA,-0.0771 ± 0.0063
20,GATGATTA,-0.00815 ± 0.038
